# Results taken from PubChem BioAssay AID1039 (National Center for Advancing Translational Sciences (NCATS), 2008).
# Calls of active or inactive are those of the source. Calls come from the whole dose curve.
# Assay: Normal 2 Cell Viability Secondary Assay for qHTS Assay for Epigenetic Modulators
# Conditions: Normal 2 bronchial epithelial viability, MTS, 4 days
# From the text: NIH Molecular Libraries Screening Centers Network [MLSCN] NIH Chemical Genomics Center [NCGC] MLSCN Grant: 1 X01 MH079860-01 Assay Provider: Elisabeth D. Martinez, University of Texas SW Medical Center NCGC Assay Overview: This secondary assay characterizes selected actives identified in the qHTS of the Locus Derepression (LDR) assay (PubChem AID 597). The LDR assay detects the derepression of a GFP reporter that is stably integrated in a region of the genome of murine c127i mammary cells that is presumably silenced. Compounds that cause derepression of the locus to express GFP are identified by enumerating GFP positive cells using a laser-scanning microplate cytometer. […] Normal 2 cell viability was measured using Cell Titer 96 AQueous One (Promega), an assay which detects the ability of metabolically active cells to reduce a tetrazolium salt substrate (MTS), into a soluble formazan product that can be measured by colorimetry.
# NCGC Assay Protocol Summary Normal 2 cells were plated in 96-well flat bottom tissue culture dishes (Corning) and grown overnight at 37 C and 5% CO2, then treated with compounds, incubated 4 days, and assayed for viability using the Cell Titer 96 AQueous One kit (Promega) according to the manufacturer's protocol. Absorbance at 490 nm and 650 nm (reference) was measured by a Spectra Max (Molecular Devices). […]
smiles,measurement,value
CN1CSC(=S)N(C)C1,outcome,inactive
